Residue numbers refer to the chain shown, from its start. The full ranking holds about 16,000 sequences; the median of “ka relative to ugcaugu” is about 0.0091, and the highest 2% start at about 0.032. The sample as a whole holds a higher share of the highest values than the screen did.
T1: RBFOX1 RRM (Homo sapiens, UniProt Q9NWB1 109-208)
T1 sequence: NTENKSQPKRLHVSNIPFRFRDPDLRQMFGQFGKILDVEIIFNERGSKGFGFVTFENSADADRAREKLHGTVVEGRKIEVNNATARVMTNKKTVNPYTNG

B1: CAACUAC (DNA:RNA)
RNA: GGGAGACCGGAAUUCAGAUUGUCCCAACUACUUAAAUCCCGUCGUAGCCACCA
DNA 1: CAATCTGAATTCCGGTCTCCC
DNA 2: TGGTGGCTACGACGGGATT
B2: UGACGCG (DNA:RNA)
RNA: B1 RNA with C25U, A26G, U29G, A30C, C31G
DNA 1: CAATCTGAATTCCGGTCTCCC
DNA 2: TGGTGGCTACGACGGGATT
B3: UACCGAU (DNA:RNA)
RNA: B1 RNA with C25U, A27C, U29G, C31U
DNA 1: CAATCTGAATTCCGGTCTCCC
DNA 2: TGGTGGCTACGACGGGATT
B4: GACGCUG (DNA:RNA)
RNA: B1 RNA with C25G, A27C, C28G, U29C, A30U, C31G
DNA 1: CAATCTGAATTCCGGTCTCCC
DNA 2: TGGTGGCTACGACGGGATT
B5: GGAGAUC (DNA:RNA)
RNA: B1 RNA with C25G, A26G, C28G, U29A, A30U
DNA 1: CAATCTGAATTCCGGTCTCCC
DNA 2: TGGTGGCTACGACGGGATT
B6: GGAUCUU (DNA:RNA)
RNA: B1 RNA with C25G, A26G, C28U, U29C, A30U, C31U
DNA 1: CAATCTGAATTCCGGTCTCCC
DNA 2: TGGTGGCTACGACGGGATT
B7: GGGAGUC (DNA:RNA)
RNA: B1 RNA with C25G, A26G, A27G, C28A, U29G, A30U
DNA 1: CAATCTGAATTCCGGTCTCCC
DNA 2: TGGTGGCTACGACGGGATT
B8: GGAUCUC (DNA:RNA)
RNA: B1 RNA with C25G, A26G, C28U, U29C, A30U
DNA 1: CAATCTGAATTCCGGTCTCCC
DNA 2: TGGTGGCTACGACGGGATT
B9: GGAGUCU (DNA:RNA)
RNA: B1 RNA with C25G, A26G, C28G, A30C, C31U
DNA 1: CAATCTGAATTCCGGTCTCCC
DNA 2: TGGTGGCTACGACGGGATT
B10: GGGAUCU (DNA:RNA)
RNA: B1 RNA with C25G, A26G, A27G, C28A, A30C, C31U
DNA 1: CAATCTGAATTCCGGTCTCCC
DNA 2: TGGTGGCTACGACGGGATT
B11: GGGAAUC (DNA:RNA)
RNA: B1 RNA with C25G, A26G, A27G, C28A, U29A, A30U
DNA 1: CAATCTGAATTCCGGTCTCCC
DNA 2: TGGTGGCTACGACGGGATT
B12: GCGGAUC (DNA:RNA)
RNA: B1 RNA with C25G, A26C, A27G, C28G, U29A, A30U
DNA 1: CAATCTGAATTCCGGTCTCCC
DNA 2: TGGTGGCTACGACGGGATT
B13: CGGAGUC (DNA:RNA)
RNA: B1 RNA with A26G, A27G, C28A, U29G, A30U
DNA 1: CAATCTGAATTCCGGTCTCCC
DNA 2: TGGTGGCTACGACGGGATT
B14: CGGAUCU (DNA:RNA)
RNA: B1 RNA with A26G, A27G, C28A, A30C, C31U
DNA 1: CAATCTGAATTCCGGTCTCCC
DNA 2: TGGTGGCTACGACGGGATT
B15: GGGGAUC (DNA:RNA)
RNA: B1 RNA with C25G, A26G, A27G, C28G, U29A, A30U
DNA 1: CAATCTGAATTCCGGTCTCCC
DNA 2: TGGTGGCTACGACGGGATT
B16: GUUAAUC (DNA:RNA)
RNA: B1 RNA with C25G, A26U, A27U, C28A, U29A, A30U
DNA 1: CAATCTGAATTCCGGTCTCCC
DNA 2: TGGTGGCTACGACGGGATT
B17: UAUUACU (DNA:RNA)
RNA: B1 RNA with C25U, A27U, C28U, U29A, A30C, C31U
DNA 1: CAATCTGAATTCCGGTCTCCC
DNA 2: TGGTGGCTACGACGGGATT
B18: AUAAGGU (DNA:RNA)
RNA: B1 RNA with C25A, A26U, C28A, U29G, A30G, C31U
DNA 1: CAATCTGAATTCCGGTCTCCC
DNA 2: TGGTGGCTACGACGGGATT
B19: CCGAAGU (DNA:RNA)
RNA: B1 RNA with A26C, A27G, C28A, U29A, A30G, C31U
DNA 1: CAATCTGAATTCCGGTCTCCC
DNA 2: TGGTGGCTACGACGGGATT
B20: AGGUAUU (DNA:RNA)
RNA: GGGAGACCGGAAUUCAGAUUGUCCAGGUAUUUUAAAUCCCGUCGUAGCCACCA
DNA 1: CAATCTGAATTCCGGTCTCCC
DNA 2: TGGTGGCTACGACGGGATT
B21: UCAUCUG (DNA:RNA)
RNA: B20 RNA with A25U, G26C, G27A, A29C, U31G
DNA 1: CAATCTGAATTCCGGTCTCCC
DNA 2: TGGTGGCTACGACGGGATT
B22: GAGUUUA (DNA:RNA)
RNA: B20 RNA with A25G, G26A, A29U, U31A
DNA 1: CAATCTGAATTCCGGTCTCCC
DNA 2: TGGTGGCTACGACGGGATT
B23: ACUCUUU (DNA:RNA)
RNA: B20 RNA with G26C, G27U, U28C, A29U
DNA 1: CAATCTGAATTCCGGTCTCCC
DNA 2: TGGTGGCTACGACGGGATT
B24: AGGUCUA (DNA:RNA)
RNA: B20 RNA with A29C, U31A
DNA 1: CAATCTGAATTCCGGTCTCCC
DNA 2: TGGTGGCTACGACGGGATT
B25: GAGUCUC (DNA:RNA)
RNA: B20 RNA with A25G, G26A, A29C, U31C
DNA 1: CAATCTGAATTCCGGTCTCCC
DNA 2: TGGTGGCTACGACGGGATT
B26: CGGGAUC (DNA:RNA)
RNA: B20 RNA with A25C, U28G, U31C
DNA 1: CAATCTGAATTCCGGTCTCCC
DNA 2: TGGTGGCTACGACGGGATT
B27: CCGAGUC (DNA:RNA)
RNA: B20 RNA with A25C, G26C, U28A, A29G, U31C
DNA 1: CAATCTGAATTCCGGTCTCCC
DNA 2: TGGTGGCTACGACGGGATT
B28: GAGAGUC (DNA:RNA)
RNA: B20 RNA with A25G, G26A, U28A, A29G, U31C
DNA 1: CAATCTGAATTCCGGTCTCCC
DNA 2: TGGTGGCTACGACGGGATT
B29: CGGAAUC (DNA:RNA)
RNA: B20 RNA with A25C, U28A, U31C
DNA 1: CAATCTGAATTCCGGTCTCCC
DNA 2: TGGTGGCTACGACGGGATT
B30: CCGGAUC (DNA:RNA)
RNA: B20 RNA with A25C, G26C, U28G, U31C
DNA 1: CAATCTGAATTCCGGTCTCCC
DNA 2: TGGTGGCTACGACGGGATT
B31: CAUGGAC (DNA:RNA)
RNA: B1 RNA with A27U, C28G, U29G
DNA 1: CAATCTGAATTCCGGTCTCCC
DNA 2: TGGTGGCTACGACGGGATT

The binders below were run against T1, RBFOX1 RRM (assay: EMSA; HiTS-Eq, 1 nM pool, 10 min; buffer printed only for the single-RNA assays: 10 mM Tris pH 7.5, 150 mM NaCl, 3.4 mM EDTA, 0.001% NP-40, 30 C). Settings: tags: His6 N-terminal (pET28a); label: 5' 32P.
Outline: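 These values rest on relative association constants, computed from read-count changes of each RNA species versus the control reaction and normalised to the cognate motif. Reads came from free RNA recovered by 8% native PAGE after purified RbFox RRM (wild type or mutant) at increasing concentrations was equilibrated for 10 min in 50 µL with 1 nM of a 5′-radiolabelled pool with 7 randomized nucleotides and DNA-annealed flanks.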

Binder	binding signal
B1	0.000393 KA relative to UGCAUGU
B2	0.0215 KA relative to UGCAUGU
B3	0.00545 KA relative to UGCAUGU
B4	0.0241 KA relative to UGCAUGU
B5	0.0208 KA relative to UGCAUGU
B6	0.0133 KA relative to UGCAUGU
B7	0.0339 KA relative to UGCAUGU
B8	0.0209 KA relative to UGCAUGU
B9	0.0284 KA relative to UGCAUGU
B10	0.0381 KA relative to UGCAUGU
B11	0.0328 KA relative to UGCAUGU
B12	0.00958 KA relative to UGCAUGU
B13	0.0303 KA relative to UGCAUGU
B14	0.0232 KA relative to UGCAUGU
B15	0.0348 KA relative to UGCAUGU
B16	0.00989 KA relative to UGCAUGU

Binder	binding signal
B17	0.00399 KA relative to UGCAUGU
B18	0.00979 KA relative to UGCAUGU
B19	0.00878 KA relative to UGCAUGU
B20	0.0064 KA relative to UGCAUGU
B21	0.00773 KA relative to UGCAUGU
B22	0.00687 KA relative to UGCAUGU
B23	0.00357 KA relative to UGCAUGU
B24	0.00527 KA relative to UGCAUGU
B25	0.032 KA relative to UGCAUGU
B26	0.0318 KA relative to UGCAUGU
B27	0.0112 KA relative to UGCAUGU
B28	0.0183 KA relative to UGCAUGU
B29	0.0233 KA relative to UGCAUGU
B30	0.0104 KA relative to UGCAUGU
B31	0.00577 KA relative to UGCAUGU

Source: publication PMC9911399, “Two distinct binding modes provide the RNA-binding protein RbFox with extraordinary sequence specificity”
